According to PMC7862700, “An all-to-all approach to the identification of sequence-specific readers for epigenetic DNA modifications on cytosine”:

Assays:
Assay in all cases: DAPPL (digital affinity profiling via proximity ligation, sequencing); 10 mM Tris-HCl pH 7.5, 50 mM NaCl, 1 mM DTT, 4% glycerol, room temperature, 30 min; GST-TFs on glutathione beads, 16-mer random dsDNA library, 0.1% formaldehyde crosslink after washing; high values mean tight binding
Conditions in all cases: protein: recombinant; tags: N-terminal GST; dsDNA, one strand shown
[1] = target: T1, ERF (Homo sapiens, UniProt P50548 1-548)
T1 sequence: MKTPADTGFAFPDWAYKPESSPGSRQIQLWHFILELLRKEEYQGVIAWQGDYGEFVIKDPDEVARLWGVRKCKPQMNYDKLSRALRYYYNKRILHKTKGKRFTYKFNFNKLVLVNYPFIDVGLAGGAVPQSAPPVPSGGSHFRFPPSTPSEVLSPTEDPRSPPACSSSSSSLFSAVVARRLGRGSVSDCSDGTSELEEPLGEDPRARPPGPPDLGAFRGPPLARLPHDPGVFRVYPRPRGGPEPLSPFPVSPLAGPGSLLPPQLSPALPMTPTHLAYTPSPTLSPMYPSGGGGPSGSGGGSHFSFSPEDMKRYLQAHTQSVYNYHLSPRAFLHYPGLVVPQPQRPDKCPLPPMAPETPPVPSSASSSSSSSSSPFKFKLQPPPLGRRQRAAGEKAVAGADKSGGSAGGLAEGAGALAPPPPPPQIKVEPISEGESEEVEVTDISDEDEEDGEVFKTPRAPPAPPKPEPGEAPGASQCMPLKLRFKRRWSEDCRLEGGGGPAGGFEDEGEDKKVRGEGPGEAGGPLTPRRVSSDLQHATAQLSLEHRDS
Procedure, shortened: (§1)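 Binding signal is given per hexamer as its read frequency for a factor divided by its frequency in the tag-only sample. GST-fused human transcription factors were expressed in yeast, captured on glutathione beads, barcoded with DNA and pooled with that sample, then incubated with 200 nmole of a 16-mer random double-stranded DNA library in Tris/NaCl/DTT/glycerol buffer for 30 min at room temperature. The pools were then washed, crosslinked, proximity-ligated, amplified by PCR and sequenced on an Illumina NextSeq500.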

[2] = target: T2, ETV3L (Homo sapiens, UniProt Q6ZN32 1-361)
T2 sequence: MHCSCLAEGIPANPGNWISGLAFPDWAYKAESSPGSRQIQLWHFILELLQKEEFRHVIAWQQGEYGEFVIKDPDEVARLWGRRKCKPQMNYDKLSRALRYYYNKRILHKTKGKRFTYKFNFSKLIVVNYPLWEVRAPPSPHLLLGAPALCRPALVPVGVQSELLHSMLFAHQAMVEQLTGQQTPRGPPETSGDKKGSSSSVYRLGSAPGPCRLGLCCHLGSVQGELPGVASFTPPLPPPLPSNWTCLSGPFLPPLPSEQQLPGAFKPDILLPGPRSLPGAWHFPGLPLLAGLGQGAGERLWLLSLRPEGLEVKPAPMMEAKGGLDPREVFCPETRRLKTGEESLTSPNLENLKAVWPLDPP
Procedure, shortened: as §1

[3] = target: T3, ETS2 (Homo sapiens, UniProt P15036 1-469)
T3 sequence: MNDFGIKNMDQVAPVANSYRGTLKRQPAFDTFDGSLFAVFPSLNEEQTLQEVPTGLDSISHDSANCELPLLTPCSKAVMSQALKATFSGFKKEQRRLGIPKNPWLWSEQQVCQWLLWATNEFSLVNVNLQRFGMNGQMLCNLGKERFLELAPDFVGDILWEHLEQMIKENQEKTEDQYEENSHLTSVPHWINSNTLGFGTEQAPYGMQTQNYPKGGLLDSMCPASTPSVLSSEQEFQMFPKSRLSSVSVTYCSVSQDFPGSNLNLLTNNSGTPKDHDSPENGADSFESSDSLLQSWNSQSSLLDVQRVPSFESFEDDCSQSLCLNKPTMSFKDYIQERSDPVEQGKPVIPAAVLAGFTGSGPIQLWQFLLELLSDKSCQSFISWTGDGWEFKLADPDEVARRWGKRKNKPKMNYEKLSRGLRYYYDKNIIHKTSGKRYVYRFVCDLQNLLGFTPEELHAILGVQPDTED
Procedure, shortened: as §1

[4] = target: T4, SPDEF (Homo sapiens, UniProt O95238 1-335)
T4 sequence: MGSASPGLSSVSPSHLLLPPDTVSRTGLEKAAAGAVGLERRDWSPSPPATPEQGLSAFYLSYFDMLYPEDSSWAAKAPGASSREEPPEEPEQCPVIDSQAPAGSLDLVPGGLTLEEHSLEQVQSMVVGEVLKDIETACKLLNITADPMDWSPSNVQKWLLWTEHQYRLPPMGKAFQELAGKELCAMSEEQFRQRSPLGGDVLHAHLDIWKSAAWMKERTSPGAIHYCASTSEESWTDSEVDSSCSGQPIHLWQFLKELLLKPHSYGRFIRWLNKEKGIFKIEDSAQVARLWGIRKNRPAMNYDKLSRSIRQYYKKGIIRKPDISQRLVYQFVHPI
Procedure, shortened: as §1

[5] = target: T5, ETV7 (Homo sapiens, UniProt Q9Y603 1-341)
T5 sequence: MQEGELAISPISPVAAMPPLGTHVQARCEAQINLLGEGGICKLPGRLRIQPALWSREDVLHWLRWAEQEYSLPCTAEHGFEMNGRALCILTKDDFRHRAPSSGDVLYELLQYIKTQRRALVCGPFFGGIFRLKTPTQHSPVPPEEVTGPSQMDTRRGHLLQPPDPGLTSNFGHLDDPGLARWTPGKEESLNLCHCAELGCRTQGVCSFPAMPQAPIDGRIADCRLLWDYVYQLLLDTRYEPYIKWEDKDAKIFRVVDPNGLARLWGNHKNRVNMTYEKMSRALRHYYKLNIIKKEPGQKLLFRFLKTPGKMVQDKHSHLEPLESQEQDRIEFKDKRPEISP
Procedure, shortened: as §1

[6] = target: T6, ELF5 (Homo sapiens, UniProt Q9UKW6-2 1-255)
T6 sequence: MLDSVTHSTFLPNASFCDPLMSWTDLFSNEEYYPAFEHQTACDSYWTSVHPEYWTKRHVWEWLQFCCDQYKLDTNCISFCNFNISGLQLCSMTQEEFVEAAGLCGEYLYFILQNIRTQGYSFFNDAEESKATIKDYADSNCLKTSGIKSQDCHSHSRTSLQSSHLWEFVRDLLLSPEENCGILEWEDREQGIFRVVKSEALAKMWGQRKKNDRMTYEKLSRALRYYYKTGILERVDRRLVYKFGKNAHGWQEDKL
Procedure, shortened: as §1

[7] = target: T7, ETV3 (Homo sapiens, UniProt P41162-2 1-143)
T7 sequence: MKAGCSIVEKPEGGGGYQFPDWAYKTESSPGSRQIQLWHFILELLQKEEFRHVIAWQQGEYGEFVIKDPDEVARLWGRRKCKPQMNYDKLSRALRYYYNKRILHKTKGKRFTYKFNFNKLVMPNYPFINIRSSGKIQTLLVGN
Procedure, shortened: as §1

[8] = target: ETV6 (Homo sapiens, UniProt P41212 1-452)
Procedure, shortened: as §1

ETV6, sequence (P41212 whole entry): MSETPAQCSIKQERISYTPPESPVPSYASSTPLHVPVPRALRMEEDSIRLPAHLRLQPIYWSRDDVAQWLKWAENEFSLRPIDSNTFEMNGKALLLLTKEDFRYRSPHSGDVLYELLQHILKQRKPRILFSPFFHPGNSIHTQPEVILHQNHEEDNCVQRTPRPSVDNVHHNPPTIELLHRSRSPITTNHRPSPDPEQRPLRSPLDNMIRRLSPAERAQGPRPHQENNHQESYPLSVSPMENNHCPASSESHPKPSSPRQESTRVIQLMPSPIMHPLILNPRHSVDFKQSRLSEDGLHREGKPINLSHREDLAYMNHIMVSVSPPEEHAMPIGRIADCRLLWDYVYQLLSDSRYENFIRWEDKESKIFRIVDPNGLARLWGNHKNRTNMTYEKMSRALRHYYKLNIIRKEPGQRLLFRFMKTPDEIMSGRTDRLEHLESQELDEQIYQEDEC

Sequence	binding signal [1]	binding signal [2]	binding signal [3]	binding signal [4]	binding signal [5]	binding signal [6]	binding signal [7]	binding signal [8]
ACTTCA	1.33 fold enrichment (6-mer frequency, TF over GST control)	1.4 fold enrichment (6-mer frequency, TF over GST control)	1.42 fold enrichment (6-mer frequency, TF over GST control)	1.37 fold enrichment (6-mer frequency, TF over GST control)	1.54 fold enrichment (6-mer frequency, TF over GST control)	1.4 fold enrichment (6-mer frequency, TF over GST control)	1.29 fold enrichment (6-mer frequency, TF over GST control)	1.35 fold enrichment (6-mer frequency, TF over GST control)
CTCTTC	1.62 fold enrichment (6-mer frequency, TF over GST control)	1.89 fold enrichment (6-mer frequency, TF over GST control)	1.65 fold enrichment (6-mer frequency, TF over GST control)	1.59 fold enrichment (6-mer frequency, TF over GST control)	1.56 fold enrichment (6-mer frequency, TF over GST control)	2.07 fold enrichment (6-mer frequency, TF over GST control)	1.75 fold enrichment (6-mer frequency, TF over GST control)	1.84 fold enrichment (6-mer frequency, TF over GST control)
TCTTAT	1.24 fold enrichment (6-mer frequency, TF over GST control)	1.29 fold enrichment (6-mer frequency, TF over GST control)	1.31 fold enrichment (6-mer frequency, TF over GST control)	1.24 fold enrichment (6-mer frequency, TF over GST control)	1.25 fold enrichment (6-mer frequency, TF over GST control)	1.29 fold enrichment (6-mer frequency, TF over GST control)	1.23 fold enrichment (6-mer frequency, TF over GST control)	1.3 fold enrichment (6-mer frequency, TF over GST control)
TTGACT	1.18 fold enrichment (6-mer frequency, TF over GST control)	1.09 fold enrichment (6-mer frequency, TF over GST control)	1.14 fold enrichment (6-mer frequency, TF over GST control)	1.15 fold enrichment (6-mer frequency, TF over GST control)	1.22 fold enrichment (6-mer frequency, TF over GST control)	1.08 fold enrichment (6-mer frequency, TF over GST control)	1.15 fold enrichment (6-mer frequency, TF over GST control)	1.24 fold enrichment (6-mer frequency, TF over GST control)
CCTAAA	1.4 fold enrichment (6-mer frequency, TF over GST control)	1.32 fold enrichment (6-mer frequency, TF over GST control)	1.33 fold enrichment (6-mer frequency, TF over GST control)	1.32 fold enrichment (6-mer frequency, TF over GST control)	1.34 fold enrichment (6-mer frequency, TF over GST control)	1.27 fold enrichment (6-mer frequency, TF over GST control)	1.28 fold enrichment (6-mer frequency, TF over GST control)	1.25 fold enrichment (6-mer frequency, TF over GST control)
CATTTT	1.22 fold enrichment (6-mer frequency, TF over GST control)	1.24 fold enrichment (6-mer frequency, TF over GST control)	1.1 fold enrichment (6-mer frequency, TF over GST control)	1.06 fold enrichment (6-mer frequency, TF over GST control)	1.2 fold enrichment (6-mer frequency, TF over GST control)	1.22 fold enrichment (6-mer frequency, TF over GST control)	1.18 fold enrichment (6-mer frequency, TF over GST control)	1.28 fold enrichment (6-mer frequency, TF over GST control)
CAATAA	1.15 fold enrichment (6-mer frequency, TF over GST control)	1.13 fold enrichment (6-mer frequency, TF over GST control)	1.19 fold enrichment (6-mer frequency, TF over GST control)	1.05 fold enrichment (6-mer frequency, TF over GST control)	1.06 fold enrichment (6-mer frequency, TF over GST control)	1.06 fold enrichment (6-mer frequency, TF over GST control)	1.14 fold enrichment (6-mer frequency, TF over GST control)	1.12 fold enrichment (6-mer frequency, TF over GST control)
